PubChem BioAssay AID1259417 (TB Discovery Research, Infectious Disease Research Institute, 2018)
The campaign covered roughly 1,100 compounds. About 760 (69%) were called active. How the calls were made is not given here. The set was probably picked from earlier hits. Some of the results follow.

Assay: M. tuberculosis growth inhibition, HTS (AID 1259417);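 further: bacteria grown with compound for 5 days at 37 °C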
Conditions: stronger effect = higher value, concentration not given here
[1] = M. tuberculosis DsRed fluorescence growth inhibition
[2] = M. tuberculosis growth inhibition

| Structure (SMILES) | inhibition [1] | inhibition [2] [%] |
| --- | --- | --- |
| O=S(Cc1ccccc1)c1nc2ccccc2s1 (stereo not given) | 51.3% (active) | 74.9 |
| Oc1ccc(CNc2ccccc2O)cc1 | 98.3% (active) | 97.3 |
| CC(=O)Nc1nc2ccccc2n1CCOc1ccccc1 | 93% (active) | 92.9 |
| CCCCc1ccc(NC(=O)c2cc3cc(Br)cc(OC)c3oc2=O)cc1 | 4.42% (active) | 82.8 |
| Cc1ccc(-c2csc(-c3ccncc3)n2)cc1C | 86.8% (active) | 97.1 |
| CCOC(=O)CSc1nc2c(c(-c3ccc(C)o3)c1C#N)CCCC2 | 21.7% (inactive) | 28.1 |
| CCOC(=O)COc1ccc2c3c(c(=O)oc2c1)CCCCC3 | 42.8% (active) | 74.2 |
| CSCCC(NC(=O)c1cc([N+](=O)[O-])cc([N+](=O)[O-])c1)c1nc2ccccc2[nH]1 (stereo not given) | 51.9% (active) | 71.3 |
| COc1cccc(C(=O)Nc2nnc(-c3ccc(Cl)cc3)o2)c1 | 35.6% (active) | 70.5 |
| O=C(NCCc1c[nH]c2ccccc12)c1cc2ccccc2oc1=O | 99.2% (active) | 96 |
| CCc1c(C)c2ccc(OCC(=O)OC)c(C)c2oc1=O | 49.4% (active) | 89.1 |
| CCOC(=O)c1c(NC(=O)c2cccc(OC(C)=O)c2)sc(CC)c1-c1ccccc1 | 2.11% (inactive) | -5.86 |
| O=C(Nc1nnc(-c2ccc3c(c2)CCCC3)o1)c1cc(Cl)sc1Cl | 52.2% (active) | 48.6 |
| Cc1ccc(C)c(-c2nnc(NC(=O)c3cccc4ccccc34)o2)c1 | -3.96% (inactive) | -5.52 |
| Cc1cc(C(=O)Oc2ccccc2)ccc1[N+](=O)[O-] | 10.6% (active) | 55.9 |
| CCOC(=O)c1cccc(NC(=O)C(Cl)Cl)c1 | 47.5% (active) | 52.3 |
| Cc1cc(O)ccc1Nc1nc(-c2ccccn2)cs1 | 71.9% (active) | 77.7 |
| Cc1sc2ncn(C(C)C(=O)OC3CCCCC3)c(=O)c2c1C (stereo not given) | 6.18% (inactive) | 8.72 |
| CNc1nc(SC)nc2ccsc12 | 99.7% (active) | 98.9 |
| Cc1cc(Nc2cccc(Cl)c2)nc(NCc2ccccc2)n1 | 96.8% (active) | 90.6 |
| COC(=O)COc1ccc(NC(=O)c2ccc3c(c2)C(=O)N(C(C)(C)C)C3=O)cc1 | 69.9% (active) | 88.2 |
| O=c1cnnc(NN=Cc2cc(Br)ccc2O)[nH]1 | 100% (active) | 98.8 |
| COC(=O)COc1ccc(NC(=O)c2ccccc2I)cc1 | 61.7% (active) | 81.3 |

| Structure (SMILES) | inhibition [1] | inhibition [2] [%] |
| --- | --- | --- |
| Cc1ccc(NC(=O)c2cc3cc(Cl)cc(Cl)c3oc2=O)c(C)c1 | 9.67% (active) | 43.2 |
| Cc1ccc(C(=O)NCCC23CC4CC(CC(C4)C2)C3)cc1 | 100% (active) | 97.3 |
| CC(C)(C)c1ccc(C(=O)Nc2nnc(-c3cccnc3)o2)cc1 | 83.8% (active) | 89.3 |
| Cc1ccc(C(=O)Oc2cccc(NC(=O)c3ccccc3)c2)cc1C | 0.632% (inactive) | 1.38 |
| CCOC(=O)c1c(NC(=O)c2cc(-n3cnnc3)ccc2Cl)sc2c1CCCC2 | 37.7% (active) | 36.2 |
| CC1=CC(C)(C)Nc2ccc(OC(=O)c3cccs3)cc21 | 49.6% (active) | 74.6 |
| CCOC(=O)CSc1nnc2c3sc4nc(N5CCOCC5)c5c(c4c3ncn12)CC(C)(C)OC5 | 53.1% (active) | 74.9 |
| COC(=O)C(Oc1ccc2c(c1)oc(=O)c1cc(OC)ccc12)c1ccccc1 (stereo not given) | 27.2% (active) | 79.5 |
| CC(=N/N=C1\NC(=O)C(Cc2ccc(Cl)cc2)S1)c1ccc(F)cc1 (stereo not given) | 5% (inactive) | -11.9 |
| Cc1cc(NC(=O)c2ccc([N+](=O)[O-])o2)c(C)cc1I | 88% (active) | 92 |
| Cc1ccc(OCC(O)CN2CCN(CC(O)COc3ccc(C)cc3C)CC2)c(C)c1 (stereo not given) | 6.73% (active) | 45.2 |
| CCCOc1ccc(C2Oc3ccc(Br)cc3C=C2[N+](=O)[O-])cc1OC (stereo not given) | 10.3% (active) | 37.5 |
| COC(=O)CSc1nc2c(c(-c3ccc(C)o3)c1C#N)CCCC2 | 4.49% (inactive) | -17 |
| CCOc1ccc(NC(=O)c2c(NC(=O)CNCCN3CCOCC3)sc3c2CCC3)cc1 | 100% (active) | 101 |
| COC(=O)C(C)Oc1ccc2cc(-c3ccc(OC)cc3)c(=O)oc2c1 (stereo not given) | 66.3% (active) | 96.3 |
| Cc1ccc(CN=c2c([N+](=O)[O-])nn(-c3cccc(Cl)c3)n2O)cc1 | 99.8% (active) | 100 |
| O=C(C=Cc1cccs1)N1CCN(Cc2ccc3c(c2)OCO3)CC1 | 99.4% (active) | 100 |
| Cc1ccc(C)c(-c2nnc(NC(=O)c3ccc([N+](=O)[O-])o3)o2)c1 | 12.4% (inactive) | 1.93 |
| O=C(c1ccco1)N(CCCn1ccnc1)c1nc2c(F)cccc2s1 | 91.1% (active) | 97.4 |
| CCOC(=O)CSc1nc(-c2ccccc2)ns1 | 51.6% (active) | 86.5 |
| Cc1c(CNC(=O)c2cnn3c2NC(c2ccc(Br)cc2)CC3C(F)(F)F)cnn1C (stereo not given) | 57.6% (active) | 17.9 |
| COc1cc(NC(=O)CC23CC4CC(CC(C4)C2)C3)ccc1NC(=O)c1ccco1 | -10.9% (inactive) | -3.8 |
| Cc1c(Cl)cccc1NC(=O)c1ccc(OC(C)C(=O)OC2CCCCC2)cc1 (stereo not given) | 38.3% (active) | 74.3 |

| Structure (SMILES) | inhibition [1] | inhibition [2] [%] |
| --- | --- | --- |
| CCC(=O)Nc1nnc(-c2ccc(C)cc2C)o1 | 0.727% (inactive) | 13.4 |
| CCc1ccc(Nc2nnc(SCC(=O)Nc3cccnc3Cl)s2)cc1 | 7.74% (inactive) | 23.1 |
| Cc1cc(C)c2nc(NNC(=O)c3cc4ccccc4oc3=O)sc2c1 | 46.2% (active) | 86.5 |
| Cc1ccc(C)c(-c2nnc(NC(=O)c3cc(Cl)sc3Cl)o2)c1 | 99.2% (active) | 96.3 |
| Cc1ccc(-c2nnc(SCC#CCOC(=O)c3ccco3)o2)cc1 | 35.7% (active) | 20.4 |
| COC(=O)C(C)Sc1nnc(-c2ccc(Br)cc2)o1 (stereo not given) | 71.1% (active) | 95.8 |
| CCOC(=O)C(C)Sc1ncnc2c1cnn2-c1ccc(F)cc1 (stereo not given) | 26.4% (active) | 87.2 |
| CCOC(=O)CSc1nnc(-c2ccc([N+](=O)[O-])cc2)o1 | 95.7% (active) | 95.6 |
| COc1ccc(C2(CNC(=O)c3cc([N+](=O)[O-])cc([N+](=O)[O-])c3)CCCC2)cc1OC | 98.6% (active) | 94.9 |
| CCC(Sc1nc2ccccc2o1)C(=O)Nc1nnc(C)s1 (stereo not given) | 92.7% (active) | 96.2 |
| CC(C)(C)c1cnc(NC(=O)c2ccccc2O)s1 | 71.4% (active) | 28.1 |
| N#Cc1ccc(NC(=O)CSc2ccc(Cl)cc2)cc1 | 10.6% (active) | 56.7 |
| CC(=O)Oc1c(C(=O)c2ccccc2)sc2ccccc12 | 79.9% (active) | 52.4 |
| COc1ccc(Nc2nc(-c3ccccn3)cs2)c(OC)c1 | 92.1% (active) | 83.9 |
| COc1ccc(-c2nnc(SCC(=O)Nc3ccc([N+](=O)[O-])cc3)o2)cc1 | 23.1% (active) | 88.8 |
| Cc1cc(OCCCCn2ccnc2)ccc1C(C)C | 99.8% (active) | 98.9 |
| CC1=CC(C)(C)Nc2ccc(OC(=O)c3cccnc3)cc21 | 9.4% (active) | 36.8 |
| Nc1ccccc1Nc1ccccc1 | 98.6% (active) | 98.4 |
| CCOC(=O)c1cc(-c2csc(COc3ccc(Cl)cc3)n2)on1 | 100% (active) | 99.5 |
| CCOc1ccc(NC(=O)CSc2nnc(Cc3ccc(OC)cc3)o2)cc1 | 3.01% (inactive) | 2.07 |
| O=C(Nc1ccc(C(F)(F)F)cc1)Nc1cccc(Cl)c1 | 99.7% (active) | 100 |
| O=C(Oc1ccccc1Cl)c1ccc(N2CCOCC2)c([N+](=O)[O-])c1 | 0.0336% (inactive) | 13.4 |
| CCOC(=O)c1cnc(-n2nc(C)cc2C)nc1NCCc1ccccc1 | 101% (active) | 101 |

| Structure (SMILES) | inhibition [1] | inhibition [2] [%] |
| --- | --- | --- |
| Cc1cc(Nc2ccc(C)c(Cl)c2)n2ncc(-c3ccccc3)c2n1 | -7.72% (inactive) | 1.18 |
| FC(F)(F)c1ccccc1Nc1nc(-c2ccccn2)cs1 | 90.1% (active) | 86.1 |
| O=C(OCC#CCSc1nnc(-c2ccc([N+](=O)[O-])cc2)o1)c1cccs1 | 65.7% (active) | 72.9 |
| Cc1ccccc1C(=O)Nc1nnc(-c2ccc(F)cc2)o1 | 75.4% (active) | 84.5 |
| CC(C(=O)Oc1cccc2cccnc12)N1C(=O)C2C3C=CC(C4CC34)C2C1=O (stereo not given) | 100% (active) | 101 |
| NC(=O)C1CCN(C2=NC(=O)C(=Cc3ccc(Cl)cc3Cl)S2)CC1 | 100% (active) | 99.1 |
| CCCn1c(CNc2ccccc2O)nc2ccccc21 | 99.4% (active) | 100 |
| Cc1cccc(-n2c(N)cc(=O)nc2SCC(=O)Nc2nc(-c3ccccc3)cs2)c1 | -2.92% (inactive) | -16.5 |
| O=C(Nc1cccc(Cl)c1)c1cc(Br)ccc1Cl | 76.3% (active) | 46.1 |
| Cc1cc(OCCCCn2ccnc2)cc(C(C)C)c1 | 100% (active) | 100 |
| COCCCNC(=O)c1c(NC(=O)c2ccc(C(C)(C)C)cc2)sc2c1CCCC2 | 15.2% (inactive) | -1.37 |
| COC(=O)COc1ccc(NC(=O)c2ccccc2C)cc1 | 83.1% (active) | 93.5 |
| Clc1ccc(OCCCCn2ccnc2)c(Br)c1 | 98.8% (active) | 99.3 |
| O=C(Nc1nnc(-c2ccc(Br)cc2)o1)c1ccc(Cl)s1 | 32.9% (active) | 79.2 |
| CC(=O)OCC#CCSc1nnc(-c2ccc(Br)cc2)o1 | 49.2% (active) | 48 |
| COc1cc(CNC(C)c2ccccc2)cc(Cl)c1OCC(=O)Nc1ccccc1 (stereo not given) | 29.9% (active) | 19 |
| CCN(CC)CCn1c(=N)n(CC(O)COc2ccc(Cl)cc2Cl)c2ccccc21 (stereo not given) | 100% (active) | 98 |
| CCOC(=O)Cn1nnc(-c2ccc(OCc3ccccc3F)cc2)n1 | 50% (active) | 91.6 |
| O=C(Oc1cccc2cccnc12)c1ccccc1F | 101% (active) | 101 |
| CCOc1ccc(C(=O)Nc2ccc(N3CCN(C(=O)c4cccs4)CC3)c(Cl)c2)cc1Br | 14.9% (inactive) | -6.08 |
| CCOCCOC(=O)COc1ccc2c(-c3ccccc3)cc(=O)oc2c1 | 64% (active) | 89 |
